Shown are actives, neighbours in structure and some others; about 19% of the full set was active somewhere.
Giardia kill – Small Molecules that selectively kill Giardia lamblia: qHTS; Giardia lamblia trophozoite viability; activity change, % at 7.66 µM, hits read low; hit rate 0.15% among 340,000; AID 540267, 2011; in the data active = activity change below about -80%; inconclusive = between about -30% and that limit;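 note: parasites exposed to compound for two days anaerobically before the ATP read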
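ATP-content bioluminescence gauges trophozoite survival. Cells (100/well) receive compound and incubate anaerobically for 48 hrs at 37 deg C; detection reagent follows for 15-30 min at room temperature.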
TDP1 cell CPT – qHTS for Inhibitors of human tyrosyl-DNA phosphodiesterase 1 (TDP1): qHTS in cells in presence of CPT; chicken DT40 Tdp1-/-;hTDP1 cells + 20 nM CPT, ATP luminescence, 48 h; Potency, µM (titrated, usually from 46.2 µM), for inactives: top-dose activity change, negative = growth inhibition, actives largely listed as inhibitors; hit rate 12% among 420,000; AID 686979, 2013; note: potency is the fitted concentration of half-maximal effect; nearly all actives have a fitted effect of over 55% in size
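Chicken DT40 Tdp1-/- cells stably complemented with human TDP1 were seeded at 400 cells/well in medium containing 20 nM camptothecin, exposed to pin-transferred compounds, and grown at 37 °C for at least 48 hr. Viability was read as ATP luminescence.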
IL-1B inflam inh – qHTS for Inhibitors of Inflammasome Signaling: IL-1-beta AlphaLISA Primary Screen; THP-1 LPS/ATP IL-1B secretion, AlphaLISA, 16 h; active compounds read low; activity change, % at 57.5 µM; hit rate 4.7% among 360,000; AID 743279, 2014; in the data active = activity change below about -50%; inconclusive = mostly about -30% to -49%
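Secreted IL-1B measured by AlphaLISA bead assay after 16 h compound exposure of THP-1 cells; compounds (final up to 57.5 uM) added 1 h before LPS (250 ng/mL) and ATP (1.25 mM) stimulation; lower signal means less secretion.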
ELG1 repair inh – qHTS screen for small molecules that inhibit ELG1-dependent DNA repair in human embryonic kidney (HEK293T) cells expressing luciferase-tagged ELG1. AID 504467, 2011. HEK293T ELG1-luciferase reporter, luminescence, 16 h; DNA damage induced by 5-fluorouridine. Potency, µM (series often up to 46.1 µM), inactives show at the top dose activity change, negative = inhibition, usual class: inhibitors. hit rate 2.3% among 330,000; note: potency is the fitted concentration of half-maximal effect; nearly all actives have a fitted effect of over 55% in size
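Cells (2,000 per well) received 5-fluorouridine plus test compound or DMSO and were incubated 16 hr at 37 °C, 5% CO2. Luciferase activity was read by luminescence 30 min after ONE-Glo addition; signal suppression marked inhibition of damage-induced ELG1 function.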
TDP1 block – qHTS Assay for Inhibitors of Tyrosyl-DNA Phosphodiesterase (TDP1); Tyrosyl-DNA phosphodiesterase 1 (Homo sapiens), Q9NUW8; AID 485290, 2010; recombinant TDP1, AlphaScreen DNA substrate cleavage; hit rate 0.28% among 350,000; Potency, µM (top dose mostly 130 µM), for the others: at the highest dose activity change, negative = inhibition, actives largely listed as inhibitors; note: potency is the fitted concentration of half-maximal effect; nearly all actives have a fitted effect of over 40% in size
Target sequence (Q9NUW8 whole entry, looked up): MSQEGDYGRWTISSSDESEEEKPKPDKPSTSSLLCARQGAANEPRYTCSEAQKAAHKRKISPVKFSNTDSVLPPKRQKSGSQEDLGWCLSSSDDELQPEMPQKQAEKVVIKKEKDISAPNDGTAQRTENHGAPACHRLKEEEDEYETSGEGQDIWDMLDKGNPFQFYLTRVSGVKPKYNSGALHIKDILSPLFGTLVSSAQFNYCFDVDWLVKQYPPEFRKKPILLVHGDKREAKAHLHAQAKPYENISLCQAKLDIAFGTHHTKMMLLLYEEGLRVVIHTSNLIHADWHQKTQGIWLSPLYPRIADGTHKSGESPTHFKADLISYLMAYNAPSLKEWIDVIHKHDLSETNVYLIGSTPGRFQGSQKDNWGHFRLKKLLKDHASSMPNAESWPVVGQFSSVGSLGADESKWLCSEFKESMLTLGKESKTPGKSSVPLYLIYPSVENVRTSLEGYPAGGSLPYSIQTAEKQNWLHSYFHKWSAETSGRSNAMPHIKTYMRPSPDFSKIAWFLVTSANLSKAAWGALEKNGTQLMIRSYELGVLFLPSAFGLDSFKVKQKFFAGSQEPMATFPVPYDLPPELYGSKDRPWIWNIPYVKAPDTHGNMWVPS
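Steps: enzyme plus compound, 15 min RT; add biotin/phosphotyrosine-FITC oligonucleotide (15 nM final), react 5 min; add donor/acceptor beads (10 ug/ml final), 10 min; read AlphaScreen. Tdp1 at 1 nM final.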
DT40 TDP1 no CPT – qHTS for Inhibitors of human tyrosyl-DNA phosphodiesterase 1 (TDP1): qHTS in cells in absence of CPT | DT40 Tdp1-/- hTDP1 cells, no CPT, ATP luminescence, 48 h | Potency, µM (top dose mostly 46.2 µM), for inactives: at the highest dose activity change, negative = growth inhibition, hits mostly inhibitors | hit rate 15% among 420,000 | AID 686978, 2013; note: potency is the fitted concentration of half-maximal effect; nearly all actives have a fitted effect of over 55% in size
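Stably hTDP1-transfected Tdp1-null chicken DT40 cells were treated with library compounds minus camptothecin and grown for at least 48 hr at 37 °C, after which cellular ATP was quantified by luminescence.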
* = called active by the depositor; i = inactive; ? = inconclusive; . = no result shown; [ ] = remark or other dose. Unless noted, calls come from the whole dose curve; as a rule, active = well fitted curve in the direction sought with a large enough effect; inconclusive = small, poorly fitted or top-dose-only effect, or another doubt; inactive = no such curve, though single readings can be large; an effect the other way counts as inactive or inconclusive. % is set by controls: 0 for no effect and ±100 for the full control effect.

SMILES	Giardia kill	TDP1 cell CPT	IL-1B inflam inh	ELG1 repair inh	TDP1 block	DT40 TDP1 no CPT
COc1ccc(NC(=O)C2CCN(S(=O)(=O)c3c(C)noc3/C=C/c3cccs3)CC2)cc1Cl	1	?	.	.	2%	?
Cc1ccc(-n2c(O)c(C=NC3CCS(=O)(=O)C3)c3ccccc3c2=O)cc1 (stereo not given)	-4	?	-11	-1%	-4%	-14%
CCC(C(=O)N1CCCCCC1)n1nc(C)n2c(cc3occc32)c1=O (stereo not given)	15	-18%	-6	24%	1%	0%
CC(=O)OCCNc1cc(SC(C)C)c2nonc2c1[N+](=O)[O-]	2	-1%	-22	-4%	2%	?
CCc1ccccc1NC(=O)c1ccc(-n2c(C)ccc2C)cc1	7	?	-83*	-29%	0%	?
COc1ccc(CNC(=O)C2(C)Cc3ccccc3C(=O)O2)cc1 (stereo not given)	-5	2%	-5	12%	7%	-29%
CC(=O)c1c(C)oc2ccc(NS(=O)(=O)c3ccc(C)cc3)cc12	14	?	37	?	0%	8.2µM*
COCC(=O)N1CCC[C@@]2(CCN(Cc3nccs3)C2)C1	.	3%	.	.	.	3%
CCC(C)c1ccccc1N1CC(C(=O)Nc2cccc(S(=O)(=O)N3CCOCC3)c2)CC1=O (stereo not given)	7	18µM*	i	-7%	2%	18µM*
CC(C)OP(=O)(OC(C)C)/C(C=O)=N\Nc1ccc([N+](=O)[O-])cc1	11	16µM*	-90*	23µM*	.	?
CN(c1ccccc1)S(=O)(=O)c1cccc(NC(=O)COc2cccc([N+](=O)[O-])c2)c1	-9	?	-12	-28%	-2%[56.1 µM]	23µM*
CC(=O)O[C@]1(C(C)=O)CC[C@H]2[C@@H]3C=C(Cl)C4=CC(=O)CC[C@]4(C)[C@H]3CC[C@@]21C	15	?	-17	?	-3%	21µM*
CCc1ccc2occ(CC(=O)Nc3sc4c(c3C(=O)OC)CCC4)c2c1	.	13µM*	.	.	9%	18µM*
CCCCNC(=O)C1CCN(c2nc3ccccc3nc2C(F)(F)F)CC1	.	16µM*	.	.	-3%	?
O=C(OCC#CCSc1nnc(-c2cccc3ccccc23)o1)c1cccc2[nH]ccc12	-2	.	.	23%	-2%	.
CC(C)CC(=O)NC(=S)Nc1ccc(N2CCN(C(=O)c3cccs3)CC2)cc1	1	?	-58*	?	5%	21µM*
COc1cccc(N2CCN(S(=O)(=O)c3ccc4c(c3)oc(=O)n4C)CC2)c1	-3	8%	39	-8%	-17%	10%
COc1ccccc1-c1c(C)oc2c(CN3CCCCC3C)c(O)ccc2c1=O (stereo not given)	0	3%	17	16%	.	13%
Cc1ccc(N(C(=O)c2ccc(S(=O)(=O)N3CCCC3)cc2)C2C=CS(=O)(=O)C2)cc1 (stereo not given)	-1	1%	-12	2%	3%	-15%
CCCc1sc(N2CCCC(C(N)=O)C2)nc1-c1ccccc1 (stereo not given)	-1	?	2	-6%	9%	18µM*
CCc1cc2c(=O)c(-c3ccc4c(c3)OCCO4)coc2cc1OS(C)(=O)=O	-3	-14%	-87*	?	3%	?
COc1ccc(-n2ncc(C(C)NS(=O)(=O)c3cccs3)c2C)cc1 (stereo not given)	-15	4%	2	-24%	2%	?
O=S(=O)(c1ccccc1)N1CCN(c2nc(-c3ccc(F)cc3)nc3cc(Cl)ccc23)CC1	-6	.	.	.	1%	.

High-throughput results deposited in PubChem by National Center for Advancing Translational Sciences (NCATS).
